Hits are enriched below; roughly 7.9% of the tested compounds scored in any of these assays.
PLAP activator = human PLAP activation | activation fold at 20 µM | purified PLAP enzyme, luminescent substrate read-out; active compounds read high | actives 1.2% (n = 96,000) | P05187; in the data active = activation fold above about 2
Her2 expr inh = inhibitors of human Her2 kinase expression | P04626 | SKBR-3 HER2 protein level, AlphaScreen, 18-24 h; active compounds read low | HER2 level % of control, % at 10 µM | actives 0.69% (n = 65,000);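 active = HER2 level under 5% of the carrier-only control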;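 note: 100% = DMSO carrier and 0% = 500 nM PU-H71 HSP90 inhibitor; lower value means stronger loss of Her2 protein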
Cav3 T inh = human Cav3.2 channel inhibition, primary screen; Cav3.2-expressing cells, Fluo-4 calcium fluorescence FDSS; active compounds read low; B-score at 10 µM; actives 4% (n = 100,000);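 active = single-dose well whose peak fluorescence ratio is a statistical outlier from its plate by either plate-standardised score or position-corrected B-score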
M1 agonist = activates the M1 muscarinic receptor; CHO-M1 cells, Fluo-4 calcium fluorescence, agonist mode; active compounds read high; AID 626; B-score at 10 µM; actives 3% (n = 64,000);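 active = fluorescence rise, raw or as B-score row- and column-corrected plate score, outside the 99.7% band of its plate's samples, either direction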
M1 antagonist = antagonists of rat M1 muscarinic receptor; CHO-M1 cells, Fluo-4 calcium, ACh EC80 antagonist mode; active compounds read low; B-score at 10 µM; actives 3.4% (n = 64,000); AID 628;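 active = calcium fluorescence response, raw or row-and-column corrected B-score, differing from the plate sample mean either way at a set confidence level, mostly lower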
Target sequence (P08482 whole entry, looked up): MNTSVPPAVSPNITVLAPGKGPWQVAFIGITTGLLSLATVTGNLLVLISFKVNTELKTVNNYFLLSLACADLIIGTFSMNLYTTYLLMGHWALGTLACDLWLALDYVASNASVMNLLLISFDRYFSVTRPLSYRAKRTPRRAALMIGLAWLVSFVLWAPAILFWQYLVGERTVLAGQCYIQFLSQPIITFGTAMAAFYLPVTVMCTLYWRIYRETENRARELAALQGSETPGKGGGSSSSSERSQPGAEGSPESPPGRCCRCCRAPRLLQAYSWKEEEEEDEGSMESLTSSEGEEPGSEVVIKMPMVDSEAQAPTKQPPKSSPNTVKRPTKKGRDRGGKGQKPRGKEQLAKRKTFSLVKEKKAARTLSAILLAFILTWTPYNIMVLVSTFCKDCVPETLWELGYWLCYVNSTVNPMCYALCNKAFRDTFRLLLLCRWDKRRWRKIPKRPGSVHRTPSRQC
Starred values were filed as active, the others as inactive; . = not tested or not shown.

SMILES	PLAP activator	Her2 expr inh	Cav3 T inh	M1 agonist	M1 antagonist
CCc1nc2c(sc3nc(N4CCOCC4)c4c(c32)CC(C)(C)OC4)c(=O)o1	1.1	88	.	-0.29	0.82
Cc1oc(-c2cccc(Cl)c2)nc1CN1CCC(C(=O)NCC2CCCO2)CC1 (centres undefined)	1.5	100	-0.12	-0.049	0.017
CC(C)CCNC(=O)C(c1ccncc1)N(Cc1cccs1)C(=O)Cn1nnc(-c2ccc(F)cc2)n1 (centres undefined)	.	.	-7.4*	.	.
CCOc1ccccc1NC(=O)CN(c1ccc(C)cc1)S(=O)(=O)c1c(C)noc1C	0.9	78	-4.7*	0.032	0.0098
CCCCN(C)C(=O)C1CCN(Cc2ccc(OCc3ccccc3)cc2)CC1	.	.	-3.6*	.	.
CCN1CCN(CCCNC(=O)C2c3ccccc3C(=O)N(C)C2c2ccc(OC)cc2)CC1 (centres undefined)	1.3	114	-5.6*	-0.23	0.16
O=C(NCCC(c1ccccc1)c1ccccc1)c1ccc(Br)o1	0.9	.	-6.5*	.	.
Cc1cccc(NC(=O)CSc2nc3ccccc3c3nc(CCc4c(C)n[nH]c4C)nn23)c1	1.4	.	-2	.	.
CCOC(=O)C1=C(C)N(CCCC(=O)NCc2ccc3c(c2)OCO3)C(=O)NC1c1ccc(Br)cc1 (centres undefined)	.	.	-2.1	.	.
O=C(COC(=O)CCC(=O)c1cccs1)Nc1cc(S(=O)(=O)N2CCOCC2)ccc1Cl	1.5	.	0.59	.	.
CCC(SC1=N/C(=C/c2ccccc2OC)C(=O)N1c1ccccc1)C(=O)Nc1cc(C)on1 (centres undefined)	1	.	-4.8*	.	.
O=C(Nc1ccc2c(c1)OCO2)c1c(F)cccc1F	0.8	89	-3.3*	-0.0033	0.54
CCOC(=O)Cc1nnc(NC(=O)c2ccccc2OCC)s1	.	170	-0.51	-2.7	0.43
N#Cc1c(NC(=O)c2ccc(Br)o2)n(-c2ccccc2)c2nc3ccccc3nc12	.	57	.	42*	-0.75
c1ccc(-c2nnc(SCc3nc4ccccc4[nH]3)n2Cc2ccco2)nc1	2.6*	112	0.013	-0.3	-0.16
COc1ccc(-c2noc(-c3ccccc3C(=O)NCc3ccco3)n2)cc1	0.8	62	-2	0.68	0.45
CN(C)S(=O)(=O)c1cccc(NC(=O)Cn2cnc3ccccc3c2=O)c1	1.5	.	-2.4	.	.
CC(NC(=O)C1CCCN(S(=O)(=O)c2cnc[nH]2)C1)c1ccccc1 (centres undefined)	0.9	106	0.84	0.61	0.63
COc1ccc(C(CC(=O)Nc2ccc(F)cc2)c2ccccc2)cc1 (centres undefined)	1	.	-6.2*	.	.
Cc1ccc(-c2nc(NC(=O)CSc3nnc4scc(-c5ccccc5)n34)ns2)cc1	.	.	-0.71	1.3	0.27
Cc1cccc(C)c1Nc1nc2ccccc2o1	1	81	-0.72	-1	-0.31
NCCCC[C@@H](C(=O)N1CCNCC1)n1cc([C@@H](N)CO)nn1	.	.	0.34	.	.
Cc1ccc2c(CC(=O)Nc3nc(C)cs3)coc2c1	0.9	101	-6.8*	-1.2	-0.66
COC(=O)CCC(=O)c1oc2ccccc2c1N	0.9	98	0.93	-0.12	-0.63
Cc1ccc(C(=O)Nc2nc(=O)n(C(=O)CC(C)C)s2)cc1	1.2	.	-3.8	.	.
SMILES	PLAP activator	Her2 expr inh	Cav3 T inh	M1 agonist	M1 antagonist
CCCC1=Nc2cc(C(=O)NCCCOCC)ccc2Sc2ccccc21	1.3	.	-6*	.	.
O=C(NCc1ccco1)c1ccccc1NS(=O)(=O)c1ccc(Br)s1	1.3	.	-6.1*	.	.
CC1Cc2ccccc2N1C(=O)CN1CCC(n2nnc3cc(C(F)(F)F)ccc32)CC1 (centres undefined)	1.7	.	-9.5*	.	.
O=C(CNS(=O)(=O)c1ccc(Br)cc1)N1CCOCC1	1	.	-0.46	.	.
Cc1ccc(S(=O)(=O)NCc2ccncc2)cc1	0.8	125	1.3	-1.2	-0.72
Cc1csc(NC(=O)CCCSc2nc3ccccc3s2)n1	1.4	94	-3	0.48	0.032
Cc1cccc(NC(=S)NN(Cc2ccccc2)c2ccccc2)c1C	1	.	-4.9*	.	.
COc1ccccc1N1CCN(C(c2cccs2)c2nnnn2C2CCCC2)CC1 (centres undefined)	1.5	-30*	-1.1	0.38	0.6
CC(O)[C@H]1CNC(=O)C(=O)N1CC1(c2ccccc2)CC1 (some centres undefined)	.	.	-1.3	.	.
COc1ccc(C2Nc3ccccc3C(=O)N2Cc2ccco2)cc1COc1ccc(F)cc1 (centres undefined)	.	.	-7*	.	.
CCCc1[nH]n(-c2nc3ccccc3s2)c(=O)c1C=NCC(C)C	2.1*	.	-0.61	.	.
Cc1[nH]nc(-c2ccc(O)cc2O)c1Oc1ccccc1	1.7	95	-4.5*	1.1	-0.5
O=C(Nc1ccccc1)N(CCc1ccncc1)C1CCCCC1	.	122	-0.26	0.021	-1.3
O=C(Cn1c(=O)[nH]c2ccsc2c1=O)N1CCN(c2ccc(F)cc2)CC1	.	92	0.4	0.0033	-0.41
COc1cc(C2=CCN(C(C)=O)CC2)ccc1OC(C)=O	.	.	1.2	.	.
Cc1nn(-c2nc3ccccc3n2Cc2ccccc2)c2c1C(=O)CC(C)(C)C2	1.5	81	-5*	1	1.1
c1ccc(CC2CCN(C(c3cccs3)c3nnnn3C3CCCC3)CC2)cc1 (centres undefined)	1.2	95	-3.4*	0.47	0.6
CCOC(=O)c1oc2ccccc2c1NC(=O)c1ccccc1OC	1.1	91	-4.7*	1.1	0.32
CCOC(=O)C1=C(c2ccccc2)NC(SCC(=O)Nc2ccccc2C)=C(C#N)C1c1ccco1 (centres undefined)	1	70	-7.4*	0.015	1.1
C=CCn1c(Cc2nc3ccc(Cl)cc3[nH]2)n[nH]c1=S	2.4*	83	0.81	.	.
Cc1ccc(C(=O)NCCn2cc(SCC(=O)Nc3cc(C)on3)c3ccccc32)cc1	0.7	72	-4*	1.3	0.37
CCCS(=O)(=O)N1CCCC(C(=O)NCCCN2CCN(c3cccc(Cl)c3)CC2)C1 (centres undefined)	1.6	77	.	-0.97	-0.057
CSc1nc2ccccc2n1Cc1c(Cl)cccc1Cl	0.9	.	-3.7	.	.
COc1ccc(NC(=O)CCCN2C(=O)C3C4C=CC(C4)C3C2=O)c(OC)c1 (centres undefined)	.	87	-2.9	-0.15	-0.16
CCCN(c1ccc(OCC)cc1)c1ncnc2nc[nH]c12	2.1*	109	.	1.4	-0.033
SMILES	PLAP activator	Her2 expr inh	Cav3 T inh	M1 agonist	M1 antagonist
Cc1ccc(CSCCNC(=O)CSCc2ccc([N+](=O)[O-])cc2)cc1	0.8	.	-4.3*	.	.
CCOC(=O)Cc1csc(NC(=O)c2sc3nc4c(C)cc(C)cc4cc3c2N)n1	1.3	.	-3.3	.	.
O=c1cnn(-c2ccccc2)c(-c2ccccc2)c1	0.7	93	-0.14	0.25	-0.061
CN(C)c1ccc(NC(=O)Cn2c(=O)n(Cc3ccccc3)c(=O)c3ccccc32)cc1	1	91	0.039	-1.1	0.11
O=C1CC(SCCc2nc3ccccc3[nH]2)C(=O)N1c1ccc(Cl)cc1 (centres undefined)	1.2	.	-6.5*	.	.
Nc1c(C(=O)Nc2ccccc2F)sc2nc(Cc3ccccc3)cc(C(F)(F)F)c12	1.3	.	-3.4*	.	.
c1ccc(CN2c3ccccc3-c3nc4ccccc4n3C2c2ccccn2)cc1 (centres undefined)	1.3	.	-6.6*	.	.
Cc1ccc(C(=O)NNC(=S)NC(=O)c2ccc(Cl)cc2)cc1	1.1	.	-4.2*	.	.
CCOC(=O)c1[nH]c2ccc(OC)cc2c1NC(=O)C(C)N1CCSCC1 (centres undefined)	1.6	94	-2.1	.	.
